Tests used:
Experiment in all cases: log2 ratio of Biotin-Ahx-Ub-VS probe labelling (fragment/DMSO); higher = less target engagement (more negative = stronger competition), active = hit call of the paper (q ≤ 0.05, log2 ratio ≤ -1)
Conditions in all cases: compound concentration: 200 uM; treatment time: 3 h
USP19 = target: T1, USP19 (UniProt O94966)
T1 sequence (whole entry): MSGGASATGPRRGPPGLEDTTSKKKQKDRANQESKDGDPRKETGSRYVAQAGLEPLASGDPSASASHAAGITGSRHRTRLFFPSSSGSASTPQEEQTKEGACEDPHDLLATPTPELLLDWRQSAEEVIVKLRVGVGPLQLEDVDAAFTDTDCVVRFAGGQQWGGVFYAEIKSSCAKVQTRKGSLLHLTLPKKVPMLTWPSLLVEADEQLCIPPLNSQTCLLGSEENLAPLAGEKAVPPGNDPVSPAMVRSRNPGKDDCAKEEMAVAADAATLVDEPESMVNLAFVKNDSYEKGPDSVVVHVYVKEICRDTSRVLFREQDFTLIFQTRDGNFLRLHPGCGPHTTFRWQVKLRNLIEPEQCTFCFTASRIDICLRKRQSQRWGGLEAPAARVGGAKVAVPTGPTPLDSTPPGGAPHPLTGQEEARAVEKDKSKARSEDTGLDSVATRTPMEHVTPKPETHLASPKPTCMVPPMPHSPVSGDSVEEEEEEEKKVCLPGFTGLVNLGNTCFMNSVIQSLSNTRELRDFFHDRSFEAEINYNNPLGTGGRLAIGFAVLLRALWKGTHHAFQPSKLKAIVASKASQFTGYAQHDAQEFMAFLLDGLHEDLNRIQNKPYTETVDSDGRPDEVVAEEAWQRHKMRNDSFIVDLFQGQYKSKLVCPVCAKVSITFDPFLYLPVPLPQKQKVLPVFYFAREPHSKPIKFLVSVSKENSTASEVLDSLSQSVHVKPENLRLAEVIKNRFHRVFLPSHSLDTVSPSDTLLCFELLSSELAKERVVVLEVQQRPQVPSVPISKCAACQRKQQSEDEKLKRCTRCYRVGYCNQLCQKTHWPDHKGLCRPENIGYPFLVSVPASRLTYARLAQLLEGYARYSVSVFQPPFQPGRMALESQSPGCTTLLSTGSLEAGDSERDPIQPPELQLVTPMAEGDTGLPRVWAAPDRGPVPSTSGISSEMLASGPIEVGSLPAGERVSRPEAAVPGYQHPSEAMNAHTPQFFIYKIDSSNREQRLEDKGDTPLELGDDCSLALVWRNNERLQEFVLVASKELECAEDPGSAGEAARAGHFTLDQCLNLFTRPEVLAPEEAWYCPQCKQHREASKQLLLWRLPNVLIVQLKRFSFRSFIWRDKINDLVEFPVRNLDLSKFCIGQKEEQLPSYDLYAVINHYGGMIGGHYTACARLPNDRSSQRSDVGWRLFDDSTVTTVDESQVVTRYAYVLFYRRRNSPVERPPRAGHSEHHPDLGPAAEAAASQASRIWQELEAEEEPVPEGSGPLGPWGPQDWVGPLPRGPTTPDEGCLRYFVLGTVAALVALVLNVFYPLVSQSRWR
Method in brief: (§1)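 Triplicate samples of HEK293T lysate, 495 µg each, received fragment at 200 µM or vehicle for 3 h, followed by Biotin-Ahx-Ub-VS (0.5 µM final) for 1 h. After NeutrAvidin enrichment of labelled DUBs and LysC/trypsin digestion, peptides were run by diaPASEF LC-MS/MS. The values are average log2 fragment/vehicle ratios from global-median-normalised Spectronaut label-free quantities, tested by unpaired t-test on proteins having ≥2 unique peptides.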

USP22 = target: T2, USP22 (UniProt Q9UPT9)
T2 sequence (whole entry): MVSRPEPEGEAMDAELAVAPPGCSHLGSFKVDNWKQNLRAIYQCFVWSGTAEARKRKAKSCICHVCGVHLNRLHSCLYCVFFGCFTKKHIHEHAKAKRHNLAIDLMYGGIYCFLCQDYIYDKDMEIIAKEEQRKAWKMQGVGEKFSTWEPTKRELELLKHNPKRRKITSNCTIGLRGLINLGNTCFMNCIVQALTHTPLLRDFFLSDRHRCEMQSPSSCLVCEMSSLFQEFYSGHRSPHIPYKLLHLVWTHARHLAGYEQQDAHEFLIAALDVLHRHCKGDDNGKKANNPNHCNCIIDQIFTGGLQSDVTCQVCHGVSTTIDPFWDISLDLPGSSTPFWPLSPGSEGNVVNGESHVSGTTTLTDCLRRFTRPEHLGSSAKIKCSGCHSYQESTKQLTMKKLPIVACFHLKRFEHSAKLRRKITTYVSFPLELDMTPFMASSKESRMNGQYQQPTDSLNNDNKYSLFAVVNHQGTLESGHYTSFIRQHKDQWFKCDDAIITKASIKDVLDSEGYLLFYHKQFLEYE
Method in brief: as §1

USP24 = USP24 (UniProt Q9UPU5)
USP24, sequence (Q9UPU5 whole entry): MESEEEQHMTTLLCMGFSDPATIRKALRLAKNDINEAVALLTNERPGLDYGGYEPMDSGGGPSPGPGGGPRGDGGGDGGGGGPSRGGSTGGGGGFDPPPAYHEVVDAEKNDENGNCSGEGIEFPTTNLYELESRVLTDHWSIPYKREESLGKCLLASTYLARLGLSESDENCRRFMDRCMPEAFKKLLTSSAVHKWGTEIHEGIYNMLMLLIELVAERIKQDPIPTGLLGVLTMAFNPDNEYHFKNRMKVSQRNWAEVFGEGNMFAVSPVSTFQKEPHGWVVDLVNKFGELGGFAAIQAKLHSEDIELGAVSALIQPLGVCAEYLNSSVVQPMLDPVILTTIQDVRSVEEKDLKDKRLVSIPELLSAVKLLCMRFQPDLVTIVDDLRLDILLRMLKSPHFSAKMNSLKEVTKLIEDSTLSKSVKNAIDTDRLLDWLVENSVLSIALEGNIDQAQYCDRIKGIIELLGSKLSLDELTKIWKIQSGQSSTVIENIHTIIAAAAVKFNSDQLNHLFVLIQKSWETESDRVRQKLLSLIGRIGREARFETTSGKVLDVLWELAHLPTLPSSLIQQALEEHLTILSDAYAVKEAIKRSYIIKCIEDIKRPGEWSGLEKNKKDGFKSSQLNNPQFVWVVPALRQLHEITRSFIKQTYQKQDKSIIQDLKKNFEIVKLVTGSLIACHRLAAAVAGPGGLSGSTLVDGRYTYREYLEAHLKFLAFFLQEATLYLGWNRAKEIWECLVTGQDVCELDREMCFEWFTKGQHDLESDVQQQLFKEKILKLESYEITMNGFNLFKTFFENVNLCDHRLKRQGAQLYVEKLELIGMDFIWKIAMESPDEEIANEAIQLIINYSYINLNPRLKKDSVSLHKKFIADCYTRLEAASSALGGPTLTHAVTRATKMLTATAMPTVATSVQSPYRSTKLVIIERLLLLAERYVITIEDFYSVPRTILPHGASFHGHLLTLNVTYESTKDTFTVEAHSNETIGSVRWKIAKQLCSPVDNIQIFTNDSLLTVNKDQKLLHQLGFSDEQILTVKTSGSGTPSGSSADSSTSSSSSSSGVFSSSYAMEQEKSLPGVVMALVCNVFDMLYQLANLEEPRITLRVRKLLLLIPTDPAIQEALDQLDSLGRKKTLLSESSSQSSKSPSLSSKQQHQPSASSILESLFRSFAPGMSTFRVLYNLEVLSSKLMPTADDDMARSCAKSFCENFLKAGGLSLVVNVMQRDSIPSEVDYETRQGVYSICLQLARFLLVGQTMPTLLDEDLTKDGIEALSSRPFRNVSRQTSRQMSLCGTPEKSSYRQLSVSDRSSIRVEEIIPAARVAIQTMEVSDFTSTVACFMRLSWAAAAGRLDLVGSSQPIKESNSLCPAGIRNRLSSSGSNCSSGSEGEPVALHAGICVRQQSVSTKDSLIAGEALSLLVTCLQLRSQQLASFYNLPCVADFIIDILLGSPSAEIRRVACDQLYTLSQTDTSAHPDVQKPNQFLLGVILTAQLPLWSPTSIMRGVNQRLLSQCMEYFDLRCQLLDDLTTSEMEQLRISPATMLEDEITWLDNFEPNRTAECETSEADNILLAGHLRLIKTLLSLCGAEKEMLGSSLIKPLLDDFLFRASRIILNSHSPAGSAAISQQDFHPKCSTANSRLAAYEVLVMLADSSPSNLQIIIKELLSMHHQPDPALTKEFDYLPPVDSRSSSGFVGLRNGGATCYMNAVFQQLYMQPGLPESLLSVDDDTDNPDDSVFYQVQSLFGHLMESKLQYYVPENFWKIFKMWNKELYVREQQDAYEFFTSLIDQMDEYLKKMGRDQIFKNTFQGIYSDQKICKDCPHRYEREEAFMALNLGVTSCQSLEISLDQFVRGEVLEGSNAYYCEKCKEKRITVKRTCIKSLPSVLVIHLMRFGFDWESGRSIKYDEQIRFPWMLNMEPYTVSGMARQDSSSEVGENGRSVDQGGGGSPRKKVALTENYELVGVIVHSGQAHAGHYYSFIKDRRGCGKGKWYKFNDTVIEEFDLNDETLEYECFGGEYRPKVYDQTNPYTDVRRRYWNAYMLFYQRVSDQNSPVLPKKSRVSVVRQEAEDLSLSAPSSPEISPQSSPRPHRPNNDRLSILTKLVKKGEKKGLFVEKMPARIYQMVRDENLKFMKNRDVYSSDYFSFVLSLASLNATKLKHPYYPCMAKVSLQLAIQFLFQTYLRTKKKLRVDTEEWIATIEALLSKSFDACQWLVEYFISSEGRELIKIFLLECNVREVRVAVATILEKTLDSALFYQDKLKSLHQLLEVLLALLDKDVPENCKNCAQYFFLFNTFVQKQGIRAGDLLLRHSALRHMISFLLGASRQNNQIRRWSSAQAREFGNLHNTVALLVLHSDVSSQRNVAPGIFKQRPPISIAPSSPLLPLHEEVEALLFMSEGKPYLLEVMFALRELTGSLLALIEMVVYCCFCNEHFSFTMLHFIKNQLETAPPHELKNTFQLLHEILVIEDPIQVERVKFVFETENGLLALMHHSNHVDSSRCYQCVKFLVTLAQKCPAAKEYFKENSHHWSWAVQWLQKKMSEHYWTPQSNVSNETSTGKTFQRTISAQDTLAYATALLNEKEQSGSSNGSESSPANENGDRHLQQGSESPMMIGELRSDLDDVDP
Method in brief: as §1

USP25 = target: T3, USP25 (UniProt Q9UHP3)
T3 sequence (whole entry): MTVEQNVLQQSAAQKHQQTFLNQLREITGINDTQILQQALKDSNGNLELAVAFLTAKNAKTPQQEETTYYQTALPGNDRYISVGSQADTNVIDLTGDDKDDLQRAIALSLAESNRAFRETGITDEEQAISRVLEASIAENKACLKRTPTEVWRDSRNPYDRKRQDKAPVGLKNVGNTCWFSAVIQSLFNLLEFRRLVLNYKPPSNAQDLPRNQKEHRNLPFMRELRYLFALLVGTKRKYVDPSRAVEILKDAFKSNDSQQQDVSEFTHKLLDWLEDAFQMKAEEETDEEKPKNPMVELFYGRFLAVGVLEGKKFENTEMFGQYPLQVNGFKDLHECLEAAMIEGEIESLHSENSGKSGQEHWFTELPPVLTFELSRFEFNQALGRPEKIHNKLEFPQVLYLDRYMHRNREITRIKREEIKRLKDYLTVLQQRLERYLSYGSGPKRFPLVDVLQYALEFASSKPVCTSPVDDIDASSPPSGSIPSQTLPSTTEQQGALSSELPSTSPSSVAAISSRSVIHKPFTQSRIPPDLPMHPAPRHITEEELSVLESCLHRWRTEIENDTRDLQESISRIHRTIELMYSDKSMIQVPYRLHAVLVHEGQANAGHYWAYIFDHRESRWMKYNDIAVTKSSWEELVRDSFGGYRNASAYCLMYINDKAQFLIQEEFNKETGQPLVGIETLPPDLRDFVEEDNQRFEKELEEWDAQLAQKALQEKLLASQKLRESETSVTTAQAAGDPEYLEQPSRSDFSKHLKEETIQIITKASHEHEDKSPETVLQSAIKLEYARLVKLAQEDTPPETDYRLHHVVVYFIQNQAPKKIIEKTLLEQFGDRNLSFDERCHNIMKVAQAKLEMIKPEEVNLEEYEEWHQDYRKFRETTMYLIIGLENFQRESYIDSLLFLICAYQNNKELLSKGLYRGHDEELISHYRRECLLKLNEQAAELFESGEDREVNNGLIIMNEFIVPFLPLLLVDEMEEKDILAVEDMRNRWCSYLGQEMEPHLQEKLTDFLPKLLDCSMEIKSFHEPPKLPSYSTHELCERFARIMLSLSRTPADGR
Method in brief: as §1

USP28 = target: T4, USP28 (UniProt Q96RU2)
T4 sequence (whole entry): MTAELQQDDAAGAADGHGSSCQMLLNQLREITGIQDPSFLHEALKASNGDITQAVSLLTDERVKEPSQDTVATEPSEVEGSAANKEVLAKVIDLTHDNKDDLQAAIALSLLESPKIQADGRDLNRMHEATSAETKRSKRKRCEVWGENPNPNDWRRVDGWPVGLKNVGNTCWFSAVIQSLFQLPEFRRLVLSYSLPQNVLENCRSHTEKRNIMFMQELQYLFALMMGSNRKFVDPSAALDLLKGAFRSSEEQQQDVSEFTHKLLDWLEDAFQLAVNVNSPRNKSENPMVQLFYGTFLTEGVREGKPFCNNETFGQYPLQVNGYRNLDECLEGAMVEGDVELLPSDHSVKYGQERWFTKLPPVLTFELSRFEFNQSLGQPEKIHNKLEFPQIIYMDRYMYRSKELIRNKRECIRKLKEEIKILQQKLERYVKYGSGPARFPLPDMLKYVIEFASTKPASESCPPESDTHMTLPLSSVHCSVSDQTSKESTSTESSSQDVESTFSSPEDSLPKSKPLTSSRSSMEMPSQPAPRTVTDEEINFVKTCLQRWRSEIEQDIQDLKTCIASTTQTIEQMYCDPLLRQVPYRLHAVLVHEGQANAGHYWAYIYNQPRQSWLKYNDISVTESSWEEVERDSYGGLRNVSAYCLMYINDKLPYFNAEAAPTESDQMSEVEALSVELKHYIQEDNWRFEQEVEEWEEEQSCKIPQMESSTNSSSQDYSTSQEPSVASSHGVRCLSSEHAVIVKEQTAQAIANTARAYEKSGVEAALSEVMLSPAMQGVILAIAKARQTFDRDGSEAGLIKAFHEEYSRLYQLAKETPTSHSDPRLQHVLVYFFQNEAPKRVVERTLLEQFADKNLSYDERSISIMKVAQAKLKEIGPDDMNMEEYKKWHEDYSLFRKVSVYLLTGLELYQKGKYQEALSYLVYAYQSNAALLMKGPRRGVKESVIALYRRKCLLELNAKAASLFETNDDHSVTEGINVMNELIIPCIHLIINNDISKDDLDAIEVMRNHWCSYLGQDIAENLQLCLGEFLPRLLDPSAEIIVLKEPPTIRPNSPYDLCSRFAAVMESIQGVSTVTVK
Method in brief: as §1

Measured: log2 ratio of Biotin-Ahx-Ub-VS probe labelling

Cc1ccc(C)c(Oc2ccc(CNC(=O)CCl)cn2)c1.Cl
inactive: USP19 -0.382 | USP22 -0.856 | USP24 -0.83 | USP25 -0.627 | USP28 -0.765

— the supplement of paper PMC11732987, “Enantioselective OTUD7B fragment discovery through chemoproteomics screening and high-throughput optimisation” (Communications Chemistry, 2025)
